Drawing on PubChem BioAssay (EPA / NIEHS), this text covers outcome and AC50 for eleven compounds.

The nature of experiment [1]: ATG_TAL_CIS: Attagene CIS-FACTORIAL HepG2 Assay for human TAL Basal Promoter (AID 2282966; active means hit-call score of the fitted dose curve at least 0.9, where 1 is the maximum; inactive means score below 0.9;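 further: background control endpoint measuring basal TAL promoter reporter mRNA not a specific factor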). Conditions: HepG2 Attagene cis-factorial TAL promoter reporter; actives raise or lower the signal. An outline of the steps: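 Human hepatoma HepG2 cells, transfected with promoter-regulated reporter units, were treated 24 h. Reporter transcript levels, measured through RT-PCR and capillary electrophoresis, were fitted for gain or loss relative to DMSO.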

A short description of experiment [2]: ATG_TGFb_CIS: Attagene CIS-FACTORIAL HepG2 Assay for human Transforming Growth Factor (TGF) (AID 2282967; active means hit-call score of the fitted dose curve at least 0.9, where 1 is the maximum; inactive means score below 0.9). The following applies: HepG2 Attagene CIS TGFb reporter, mRNA transcription; actives raise or lower the signal. An outline of the steps:
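Endogenous TGFB1-linked transcription factor activity read as reporter mRNA via RT-PCR and capillary electrophoresis, 24 h after dosing transiently transfected HepG2 cells. Gain or loss of signal fitted relative to DMSO.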

A short description of experiment [3]: ATG_VDRE_CIS: Attagene CIS-FACTORIAL HepG2 Assay for human Vitamin D Receptor Element (VDRE) (AID 2282968; active means hit-call score of the fitted dose curve at least 0.9, where 1 is the maximum; inactive means score below 0.9). Conditions: HepG2 VDRE cis-reporter transcription, actives raise or lower the signal. An outline of the steps: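 Steps: transfect HepG2 with multiple reporter transcription units; dose chemicals 24 h; isolate RNA; RT-PCR; label with 6-FAM primer extension; HpaI digest; capillary electrophoresis. Curves fitted both directions against DMSO.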

The target of experiment [4] is X-box-binding protein 1 (Homo sapiens) (UniProt P17861). As to the kind of experiment: ATG_Xbp1_CIS: Attagene CIS-FACTORIAL HepG2 Assay for human X-box Binding Protein 1 (XBP1) (AID 2282972; active means hit-call score of the fitted dose curve at least 0.9, where 1 is the maximum; inactive means score below 0.9). The following applies: HepG2 XBP1 cis-element reporter, Attagene multiplex; actives raise or lower the signal. An outline of the steps:
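Reporter transcripts were quantified by RT-PCR with fluorescent primer extension and capillary electrophoresis after 24 h chemical exposure. Cells: transiently transfected HepG2 carrying cis-regulated reporter constructs; data fitted bidirectionally relative to DMSO.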

The nature of experiment [5]: ATG_M_19_TRANS: Attagene TRANS-FACTORIAL HepG2 Assay for M19 Transcription Factor (Internal Marker) (AID 2282974). The following applies: HepG2 Attagene TRANS-FACTORIAL M19 internal marker reporter. An outline of the steps: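 Using RT-PCR and capillary electrophoresis, reporter mRNA from transiently transfected human HepG2 cells was quantified following 24 h exposure; activity was fitted in the positive direction against DMSO.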

The nature of experiment [6]: ATG_GAL4_TRANS: Attagene TRANS-FACTORIAL HepG2 Assay for GAL4 (Internal Marker) (AID 2282976). Conditions: HepG2 Attagene TRANS GAL4 internal marker reporter. An outline of the steps:
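Liver HepG2 line bearing multiplexed GAL4-UAS reporter constructs; 24 h chemical treatment. Transcripts were quantified as fluorescent fragments on capillary electrophoresis after RT-PCR and HpaI cut, with activity fitted upward from DMSO.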

In experiment [7] the target is Bile acid receptor (Homo sapiens) (UniProt Q96RI1). Description: ATG_FXR_TRANS: Attagene TRANS-FACTORIAL HepG2 Assay for Farnesoid X Receptor (FXR) (AID 2282979).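 Further: hits raise reporter mRNA above DMSO so AC50 marks FXR activation.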 The following applies: HepG2 Attagene TRANS FXR-GAL4 reporter transcription. An outline of the steps: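 After 24 h chemical treatment of transfected HepG2 cells, GAL4-UAS reporter transcripts driven by an exogenous FXR-GAL4 fusion were measured by RT-PCR and capillary electrophoresis. Increases over DMSO were fitted.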

Experiment [8] addresses Oxysterols receptor LXR-alpha (Homo sapiens) (UniProt Q13133). As to the kind of experiment: ATG_LXRa_TRANS: Attagene TRANS-FACTORIAL HepG2 Assay for human Liver X Receptor alpha (LXRa) (AID 2282980). Conditions: HepG2 Attagene TRANS reporter, LXRa transactivation. Summed up: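 In this multiplexed TRANS system, compounds act on HepG2 cells carrying GAL4-UAS reporter units and a receptor-GAL4 fusion for 24 h. Induced reporter RNA is amplified, fluorescently labelled and sized by capillary electrophoresis, with DMSO as baseline.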

The target of experiment [9] is Hepatocyte nuclear factor 4-alpha (Homo sapiens) (UniProt P41235). As to the kind of experiment: ATG_HNF4a_TRANS: Attagene TRANS-FACTORIAL HepG2 Assay for human Hepatocyte Nuclear Factor 4 alpha (HNF4a) (AID 2282982). Conditions: HepG2 HNF4a transactivation reporter, mRNA readout. An outline of the steps:
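In this trans-factorial format, a chimeric HNF4a-GAL4 fusion drives a GAL4-UAS reporter in transfected HepG2 liver cells. After 24 h treatment, reporter mRNA induction is measured by RT-PCR with capillary electrophoresis, relative to DMSO.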

A short description of experiment [10]: ATG_M_32_TRANS: Attagene TRANS-FACTORIAL HepG2 Assay for M32 Transcription Factor (Internal Marker) (AID 2282984). Conditions: HepG2 Attagene TRANS M32 internal marker reporter. Summed up:
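After 24 h dosing of transfected HepG2 cells, total RNA was reverse-transcribed, reporter sequences PCR-amplified, 6-FAM labelled by primer extension and HpaI-digested before capillary electrophoresis. Signal increase over DMSO was fitted.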

Experiment [11] deals with Transcriptional activator Myb (Homo sapiens) (UniProt P10242). As to the kind of experiment: ATG_Myb_CIS: Attagene CIS-FACTORIAL HepG2 Assay for human Myeloblastosis (Myb) Proto-Oncogene Transcription Factor (AID 2282986; active means hit-call score of the fitted dose curve at least 0.9, where 1 is the maximum; inactive means score below 0.9). Conditions: HepG2 Attagene CIS-FACTORIAL Myb reporter transcription; actives raise or lower the signal. Summed up: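 In this HepG2 transient-transfection format, cis-regulated reporter mRNA is quantified 24 h post-dosing by RT-PCR with capillary electrophoresis, fitted bidirectionally to DMSO baseline.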

The target of experiment [12] is Androgen receptor (Homo sapiens) (UniProt P10275). Description: ATG_AR_TRANS: Attagene TRANS-FACTORIAL HepG2 Assay for human Androgen Receptor (AR) (AID 2282973). The following applies: HepG2 Attagene TRANS-FACTORIAL AR reporter transcription. An outline of the steps: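 Chimeric nuclear receptor–Gal4 activity was assessed in human HepG2 hepatocytes after 24 h chemical dosing. Induced reporter mRNA was detected via labelled RT-PCR fragments on capillary electrophoresis, and gain of signal was analysed against DMSO.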

The target of experiment [13] is Nuclear receptor subfamily 4 group A member 2 (Homo sapiens) (UniProt P43354). As to the kind of experiment: ATG_NURR1_TRANS: Attagene TRANS-FACTORIAL HepG2 Assay for human Nuclear Receptor Related Protein 1 (NURR1) (AID 2282985). Conditions: HepG2 Attagene TRANS reporter, mRNA readout. Summed up:
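Chimeric NR-Gal4 fusion activity measured in HepG2 after 24 h treatment. Reporter transcripts detected by RT-PCR and capillary electrophoresis fluorescence; positive-direction curve fitting against DMSO.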

The target of experiment [14] is Nuclear receptor subfamily 1 group I member 3 (Homo sapiens) (UniProt Q14994). Description: ATG_CAR_TRANS: Attagene TRANS-FACTORIAL HepG2 Assay for human Constitutive Androstane Receptor (CAR) (AID 2282969).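 Further: activators raise reporter mRNA above DMSO so AC50 marks induction.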 The following applies: HepG2 Attagene TRANS-FACTORIAL CAR reporter. Summed up: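 Steps: transient transfection of HepG2 with multiple GAL4-UAS reporter units; 24 h compound incubation; RNA isolation, RT-PCR, 6-FAM primer extension, HpaI digest; capillary electrophoresis. Gain-of-signal relative to DMSO negative control.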

Experiment [15] in a line: ATG_M_06_TRANS: Attagene TRANS-FACTORIAL HepG2 Assay for M06 Transcription Factor (Internal Marker) (AID 2282983). Conditions: HepG2 Attagene TRANS M06 internal marker reporter. An outline of the steps:
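Multi-reporter-transfected HepG2, 24 h treatment; reporter transcripts quantified via RT-PCR, primer-extension labelling and CE. DMSO-normalized gain-of-signal fit.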

Experiment [16] has as its target Steroid hormone receptor ERR1 (Homo sapiens) (UniProt P11474). As to the kind of experiment: ATG_ERRa_TRANS: Attagene TRANS-FACTORIAL HepG2 Assay for human Estrogen-Related Receptor alpha (ERRa) (AID 2282971). Conditions: HepG2 Attagene TRANS reporter, ERRa transactivation. Summed up: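 Signal gain relative to DMSO for an ERRa-Gal4 chimeric receptor, read as reporter mRNA by RT-PCR/capillary electrophoresis. Human HepG2 liver cells, transient multiplex reporter transfection, 24 h chemical exposure.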

The target in experiment [17] is Oxysterols receptor LXR-beta (Homo sapiens) (UniProt P55055). As to the kind of experiment: ATG_LXRb_TRANS: Attagene TRANS-FACTORIAL HepG2 Assay for human Liver X Receptor beta (LXRb) (AID 2282981). The following applies: HepG2 Attagene TRANS GAL4-LXRb reporter, mRNA. Summed up: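 Measures induction of a Gal4-driven reporter transcript in HepG2 cells expressing an exogenous LXRb-Gal4 fusion. Cells are exposed to compound for 24 h before RNA isolation and RT-PCR with capillary electrophoresis detection.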

Experiment [18] has as its target Estrogen receptor (Homo sapiens) (UniProt P03372). As to the kind of experiment: ATG_ERa_TRANS: Attagene TRANS-FACTORIAL HepG2 Assay for human Estrogen Receptor alpha (ERa) (AID 2282970). Conditions: HepG2 Attagene TRANS ERa GAL4 reporter, mRNA. An outline of the steps: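 Signal derives from fluorescence of labelled reporter PCR fragments separated by capillary electrophoresis. HepG2 cells transiently carrying multiple GAL4-UAS reporter units were treated 24 hours, and induction above DMSO baseline was fitted as activity.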

The target in experiment [19] is Estrogen-related receptor gamma (Homo sapiens) (UniProt P62508). As to the kind of experiment: ATG_ERRg_TRANS: Attagene TRANS-FACTORIAL HepG2 Assay for human Estrogen-Related Receptor gamma (ERRg) (AID 2282977).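 Further: hits increase reporter signal over DMSO so potencies reflect activators.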 The following applies: HepG2 Attagene TRANS reporter, ERRg transactivation. Summed up: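 Exogenous NR-Gal4 chimera activity measured as reporter transcript induction after 24 h in transiently transfected HepG2 cells. RNA reverse-transcribed, PCR-amplified, 6-FAM-labelled and resolved by capillary electrophoresis; increase over DMSO baseline.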

The term AC50 denotes the midpoint of the concentration-response curve, whichever way the signal moves.

Results filed as inconclusive are left out. Active and inactive are the calls of the source. How the source made its calls, unless noted: active means hit-call score of the fitted dose curve at least 0.9, where 1 is the maximum; inconclusive means response in the unintended direction; inactive means score below 0.9.

Sequence of Oxysterols receptor LXR-beta (Homo sapiens) (P55055 whole entry, looked up, the tested form may be a part): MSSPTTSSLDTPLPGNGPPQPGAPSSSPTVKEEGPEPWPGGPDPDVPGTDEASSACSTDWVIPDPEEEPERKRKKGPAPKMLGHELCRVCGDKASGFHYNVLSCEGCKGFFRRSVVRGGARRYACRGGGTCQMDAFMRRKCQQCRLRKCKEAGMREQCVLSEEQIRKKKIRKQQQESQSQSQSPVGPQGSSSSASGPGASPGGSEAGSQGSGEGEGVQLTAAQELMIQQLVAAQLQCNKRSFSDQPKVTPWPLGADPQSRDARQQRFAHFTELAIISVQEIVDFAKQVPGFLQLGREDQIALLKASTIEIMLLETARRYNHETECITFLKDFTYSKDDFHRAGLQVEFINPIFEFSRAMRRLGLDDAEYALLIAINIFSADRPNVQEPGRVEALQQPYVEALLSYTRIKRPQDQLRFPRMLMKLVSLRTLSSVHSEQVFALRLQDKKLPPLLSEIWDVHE
Sequence of Steroid hormone receptor ERR1 (Homo sapiens) (P11474 whole entry, looked up, the tested form may be a part): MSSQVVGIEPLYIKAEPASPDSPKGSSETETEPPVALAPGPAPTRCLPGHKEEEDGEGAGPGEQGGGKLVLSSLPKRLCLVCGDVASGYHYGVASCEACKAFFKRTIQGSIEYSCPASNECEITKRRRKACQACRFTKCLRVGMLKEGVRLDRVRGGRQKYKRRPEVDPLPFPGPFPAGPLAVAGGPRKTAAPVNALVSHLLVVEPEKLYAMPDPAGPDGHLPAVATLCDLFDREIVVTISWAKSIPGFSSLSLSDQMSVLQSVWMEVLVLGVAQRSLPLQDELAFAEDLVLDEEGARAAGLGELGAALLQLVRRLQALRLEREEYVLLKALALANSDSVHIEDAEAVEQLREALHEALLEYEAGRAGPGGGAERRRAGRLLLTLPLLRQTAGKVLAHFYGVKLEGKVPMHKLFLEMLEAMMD
Sequence of Transcriptional activator Myb (Homo sapiens) (P10242 whole entry, looked up): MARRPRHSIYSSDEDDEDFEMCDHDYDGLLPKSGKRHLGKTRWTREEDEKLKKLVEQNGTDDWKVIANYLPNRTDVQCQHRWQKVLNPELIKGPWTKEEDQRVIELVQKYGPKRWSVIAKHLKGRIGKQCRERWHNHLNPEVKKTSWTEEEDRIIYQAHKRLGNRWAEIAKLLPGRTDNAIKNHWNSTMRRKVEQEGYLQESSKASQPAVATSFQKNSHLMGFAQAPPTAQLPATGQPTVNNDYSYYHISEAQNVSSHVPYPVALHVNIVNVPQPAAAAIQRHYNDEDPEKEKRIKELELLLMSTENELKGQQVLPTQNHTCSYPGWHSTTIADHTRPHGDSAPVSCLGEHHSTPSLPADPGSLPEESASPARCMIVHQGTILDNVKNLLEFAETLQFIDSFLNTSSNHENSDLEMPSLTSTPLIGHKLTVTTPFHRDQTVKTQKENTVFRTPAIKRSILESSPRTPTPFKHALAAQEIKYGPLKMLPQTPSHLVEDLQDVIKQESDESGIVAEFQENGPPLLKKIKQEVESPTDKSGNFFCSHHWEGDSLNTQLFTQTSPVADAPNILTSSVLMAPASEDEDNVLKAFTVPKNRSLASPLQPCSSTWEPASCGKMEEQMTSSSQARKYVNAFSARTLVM
Sequence of Oxysterols receptor LXR-alpha (Homo sapiens) (Q13133 whole entry, looked up, the tested form may be a part): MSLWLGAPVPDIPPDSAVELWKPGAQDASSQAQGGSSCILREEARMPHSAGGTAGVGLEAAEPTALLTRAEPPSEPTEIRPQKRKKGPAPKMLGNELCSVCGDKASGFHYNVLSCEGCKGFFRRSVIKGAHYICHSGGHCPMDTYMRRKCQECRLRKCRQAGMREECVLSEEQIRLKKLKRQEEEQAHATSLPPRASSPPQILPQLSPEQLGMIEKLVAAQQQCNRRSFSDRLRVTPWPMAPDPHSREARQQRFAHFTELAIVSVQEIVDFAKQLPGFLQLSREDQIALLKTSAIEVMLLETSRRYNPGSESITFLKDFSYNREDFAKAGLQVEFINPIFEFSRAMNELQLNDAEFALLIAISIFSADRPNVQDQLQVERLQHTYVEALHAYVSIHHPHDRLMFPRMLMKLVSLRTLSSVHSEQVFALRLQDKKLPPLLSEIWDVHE
Sequence of Bile acid receptor (Homo sapiens) (Q96RI1 whole entry, looked up, the tested form may be a part): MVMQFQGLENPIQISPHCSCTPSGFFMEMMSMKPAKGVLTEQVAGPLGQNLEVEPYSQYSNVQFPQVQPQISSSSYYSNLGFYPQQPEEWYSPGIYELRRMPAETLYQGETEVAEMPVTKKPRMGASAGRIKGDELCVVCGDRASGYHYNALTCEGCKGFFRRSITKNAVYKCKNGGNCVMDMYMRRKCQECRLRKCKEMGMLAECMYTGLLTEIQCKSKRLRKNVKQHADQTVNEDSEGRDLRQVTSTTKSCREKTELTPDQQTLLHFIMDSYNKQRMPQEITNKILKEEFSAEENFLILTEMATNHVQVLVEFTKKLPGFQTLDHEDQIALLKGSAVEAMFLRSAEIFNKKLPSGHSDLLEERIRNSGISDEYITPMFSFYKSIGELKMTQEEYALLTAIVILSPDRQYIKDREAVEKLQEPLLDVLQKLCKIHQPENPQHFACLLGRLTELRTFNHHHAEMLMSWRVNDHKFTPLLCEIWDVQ
Sequence of Androgen receptor (Homo sapiens) (P10275 whole entry, looked up, the tested form may be a part): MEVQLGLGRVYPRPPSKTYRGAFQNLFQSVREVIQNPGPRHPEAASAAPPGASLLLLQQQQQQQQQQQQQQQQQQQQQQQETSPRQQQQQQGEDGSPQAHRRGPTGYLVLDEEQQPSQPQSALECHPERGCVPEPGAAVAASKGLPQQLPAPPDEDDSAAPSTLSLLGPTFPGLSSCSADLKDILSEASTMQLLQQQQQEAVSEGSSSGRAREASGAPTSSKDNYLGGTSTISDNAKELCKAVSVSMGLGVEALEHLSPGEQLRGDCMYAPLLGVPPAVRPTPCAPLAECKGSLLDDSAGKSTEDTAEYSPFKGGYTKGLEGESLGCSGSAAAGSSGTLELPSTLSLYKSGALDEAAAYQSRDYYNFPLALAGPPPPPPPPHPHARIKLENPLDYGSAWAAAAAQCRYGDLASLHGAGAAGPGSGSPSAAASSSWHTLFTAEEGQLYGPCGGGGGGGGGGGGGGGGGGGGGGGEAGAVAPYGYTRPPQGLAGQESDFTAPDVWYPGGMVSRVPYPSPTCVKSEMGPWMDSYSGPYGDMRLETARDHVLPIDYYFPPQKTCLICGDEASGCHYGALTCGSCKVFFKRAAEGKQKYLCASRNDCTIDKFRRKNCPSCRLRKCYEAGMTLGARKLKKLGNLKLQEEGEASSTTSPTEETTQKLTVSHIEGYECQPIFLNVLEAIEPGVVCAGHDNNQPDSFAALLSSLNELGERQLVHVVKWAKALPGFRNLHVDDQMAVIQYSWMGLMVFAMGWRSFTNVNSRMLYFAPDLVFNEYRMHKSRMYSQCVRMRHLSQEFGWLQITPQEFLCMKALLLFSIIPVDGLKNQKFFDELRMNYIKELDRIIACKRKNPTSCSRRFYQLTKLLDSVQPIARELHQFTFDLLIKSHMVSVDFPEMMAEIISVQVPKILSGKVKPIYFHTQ
Sequence of Hepatocyte nuclear factor 4-alpha (Homo sapiens) (P41235 whole entry, looked up, the tested form may be a part): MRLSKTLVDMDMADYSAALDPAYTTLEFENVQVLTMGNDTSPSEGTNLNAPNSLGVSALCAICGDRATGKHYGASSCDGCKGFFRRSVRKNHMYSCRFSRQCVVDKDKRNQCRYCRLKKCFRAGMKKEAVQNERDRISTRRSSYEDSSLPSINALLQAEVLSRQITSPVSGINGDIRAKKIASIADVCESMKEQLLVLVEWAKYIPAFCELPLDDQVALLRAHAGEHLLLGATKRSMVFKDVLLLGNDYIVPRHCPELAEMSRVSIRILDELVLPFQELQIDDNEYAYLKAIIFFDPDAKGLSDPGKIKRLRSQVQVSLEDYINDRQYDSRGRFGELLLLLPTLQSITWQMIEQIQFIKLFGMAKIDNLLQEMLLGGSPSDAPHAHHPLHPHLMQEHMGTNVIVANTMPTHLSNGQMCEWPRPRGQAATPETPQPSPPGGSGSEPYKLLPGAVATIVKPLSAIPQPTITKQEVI
Sequence of Nuclear receptor subfamily 4 group A member 2 (Homo sapiens) (P43354 whole entry, looked up, the tested form may be a part): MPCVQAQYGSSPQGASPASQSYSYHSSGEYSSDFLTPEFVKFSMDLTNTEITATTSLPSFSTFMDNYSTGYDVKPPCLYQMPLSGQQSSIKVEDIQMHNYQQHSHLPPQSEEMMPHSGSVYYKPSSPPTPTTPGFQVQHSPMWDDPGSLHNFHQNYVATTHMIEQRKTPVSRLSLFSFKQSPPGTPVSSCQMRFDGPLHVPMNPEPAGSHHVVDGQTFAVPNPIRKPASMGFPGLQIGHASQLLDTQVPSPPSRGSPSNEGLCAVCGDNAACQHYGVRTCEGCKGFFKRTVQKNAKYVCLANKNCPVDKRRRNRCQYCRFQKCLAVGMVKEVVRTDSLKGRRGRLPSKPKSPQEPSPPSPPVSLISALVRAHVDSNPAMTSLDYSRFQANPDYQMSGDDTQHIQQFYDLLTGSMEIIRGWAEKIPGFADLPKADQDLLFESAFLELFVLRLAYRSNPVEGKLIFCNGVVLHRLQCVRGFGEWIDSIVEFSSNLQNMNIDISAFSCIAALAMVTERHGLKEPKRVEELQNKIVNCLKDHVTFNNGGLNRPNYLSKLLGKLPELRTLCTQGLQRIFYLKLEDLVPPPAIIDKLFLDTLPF
Sequence of X-box-binding protein 1 (Homo sapiens) (P17861 whole entry, looked up): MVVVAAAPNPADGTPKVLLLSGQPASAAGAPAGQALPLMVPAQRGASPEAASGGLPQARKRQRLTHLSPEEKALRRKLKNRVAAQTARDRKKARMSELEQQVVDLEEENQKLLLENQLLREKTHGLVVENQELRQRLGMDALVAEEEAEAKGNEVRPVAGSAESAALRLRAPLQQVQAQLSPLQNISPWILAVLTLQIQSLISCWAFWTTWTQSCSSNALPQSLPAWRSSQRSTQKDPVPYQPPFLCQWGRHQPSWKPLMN

For the compound `C=C(C)C#N`, the result in experiment [1], in [2], in [3], in [4], in experiment [5] and in [6] was inactive. Also, the outcome in experiment [7], in experiment [8], in experiment [9], in experiment [10] and in [11] was inactive.

Take `COS(=O)(=O)c1ccc(C)cc1`: the outcome in [1], in [2], in experiment [3], in [4], in [12] and in [5] was inactive. The outcome in [7], in [8], in experiment [9], in experiment [10], in experiment [13] and in experiment [11] was inactive.

Take `CC1CN1P(=O)(N1CC1C)N1CC1C` (stereo not drawn): the call in experiment [1], in experiment [2], in experiment [3], in experiment [14], in experiment [4] and in experiment [8] was inactive. The call in experiment [9], in [15] and in experiment [11] was inactive.

For the compound `Cl/C=C\C[N+]12CN3CN(CN(C3)C1)C2`, the compound was called inactive in experiment [1], in experiment [2], in [3], in experiment [16], in experiment [4] and in [12]. Moreover, the outcome in [5], in experiment [7], in [17], in experiment [9], in experiment [10] and in experiment [13] was inactive. For the same compound, the call in experiment [11] was inactive.

For `CCOP(=S)(OCC)SCCS(=O)(=O)CC`, the result in [1], in experiment [2], in experiment [3], in experiment [18], in experiment [16] and in [4] was inactive. Further, the call in experiment [5], in experiment [19], in experiment [7], in [8] and in experiment [11] was inactive.

`CC1(C)CCC(Cc2ccc(Cl)cc2)C1(O)Cn1cncn1` (stereo not drawn): the compound was called inactive in experiment [1], in experiment [2], in [16], in experiment [4], in experiment [5] and in experiment [7]. The compound was called inactive in [8], in experiment [15], in experiment [10], in experiment [13] and in experiment [11]. Further, the AC50 is 17700 nM (active) in experiment [3] and 5300 nM (active) in experiment [18].

Consider `CCc1ccccc1C`, for which the result in experiment [1], in [2], in experiment [3], in [4], in experiment [12] and in experiment [5] was inactive. Moreover, the compound was called inactive in experiment [6], in experiment [19], in [7], in experiment [8], in experiment [17] and in experiment [9]. For the same compound, the outcome in experiment [15], in experiment [10] and in experiment [11] was inactive.

Consider `CCCCP(CCCC)CCCC`, for which the result in [1], in experiment [2], in experiment [3], in experiment [4], in experiment [5] and in experiment [6] was inactive. The outcome in experiment [7], in experiment [8], in experiment [17], in [9] and in experiment [11] was inactive.

For `C[C@H]1O[C@@H](O[C@H]2[C@@H](O)C[C@H](O[C@H]3[C@@H](O)C[C@H](O[C@H]4CC[C@@]5(C)[C@H](CC[C@@H]6[C@@H]5CC[C@]5(C)[C@@H](C7=CC(=O)OC7)CC[C@]65O)C4)O[C@@H]3C)O[C@@H]2C)C[C@H](O)[C@@H]1O`, the AC50 is 56.4 nM (active) in experiment [1], 497 nM (active) in [4] and 56.4 nM (active) in experiment [11]. The compound was called inactive in [2], in [3], in experiment [18], in experiment [9], in experiment [15] and in experiment [13].

`Clc1nc(Cl)nc(Cl)n1`: the compound was classed as inactive in experiment [1], in experiment [2], in experiment [3], in experiment [18], in experiment [4] and in [9]. Moreover, the compound was called inactive in [15], in experiment [10], in experiment [13] and in experiment [11].

For `N#CCc1ccc(Cl)cc1`, the result in experiment [1], in [2], in experiment [3], in [18], in experiment [4] and in experiment [6] was inactive. Moreover, the outcome in [8], in experiment [15] and in experiment [11] was inactive.
